# From PubChem BioAssay (NCATS)
# Records with an inconclusive call do not appear. The list shows a part of the results. Active and inactive are the calls of the source. Unless noted, calls come from the whole dose curve; as a rule, active = well fitted curve in the direction sought with a large enough effect; inconclusive = small, poorly fitted or top-dose-only effect, or another doubt; inactive = no such curve, though single readings can be large; an effect the other way counts as inactive or inconclusive.
# How the values were obtained:
# [1] = qHTS Assay for Identifying Gametocytocidal Compounds (AID 743244); note: potency is the fitted concentration of half-maximal effect;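 for max response: % is set by controls: 0 for no effect and ±100 for the full control effect; actives lower the fluorescent signal which means gametocytes are killed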; conditions: P. falciparum 3D7 stage III-V gametocytes, alamarBlue, 72 h; max response: stronger effect = lower value
# Outline: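 Late gametocytes (III–V), P. falciparum 3D7; 72 h drug, then 24 h alamarBlue; resazurin reduction read by fluorescence.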
# [2] = qHTS profiling for inhibitors of Plasmodium falciparum (3D7) proliferation (AID 743322);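 note: infected erythrocytes exposed to compound for 72 h before lysis; 100% = DMSO vehicle wells and 0% = 0.29 µM artemisinin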; conditions: P. falciparum 3D7 proliferation; at 28.7 µM (top of the series) unless noted
# Outline: (§1)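 Erythrocytes infected with P. falciparum (0.3% parasitemia, 2.5% hematocrit) incubated with compounds 72 h at 37 C, 5% CO2. Lysis with saponin/Triton buffer containing SYBR Green I, overnight at room temperature in the dark; DNA fluorescence (485/535 nm) normalised to 0.29 uM artemisinin and DMSO.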
# [3] = qHTS profiling for inhibitors of Plasmodium falciparum (DD2) proliferation (AID 743323; call rule not given here); conditions: lower = more inhibition; at 28.7 µM (top of the series) unless noted
# Outline: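 P. falciparum Dd2-infected erythrocytes (0.3% parasitemia, 2.5% hematocrit) exposed 72 h at 37 C, 5% CO2. Lysis with SYBR Green, overnight at room temperature, fluorescence 485/535 nm; normalized to 0.29 uM artemisinin and DMSO.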
# [4] = qHTS profiling for inhibitors of Plasmodium falciparum (HB3) proliferation (AID 743324); conditions: Plasmodium falciparum HB3 blood-stage proliferation; at 28.7 µM (top of the series) unless noted;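 note: 100% = DMSO vehicle wells and 0% = artemisinin-treated control wells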
# Outline: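 P. falciparum HB3 grown in erythrocytes (0.3% parasitemia, 2.5% hematocrit final) with compound for 72 h at 37 C, 5% CO2. Parasite DNA detected by SYBR Green after saponin/triton lysis overnight; normalized to 0.29 uM artemisinin and DMSO.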
# [5] = target: Nuclear receptor ROR-gamma (Homo sapiens) (UniProt P51449); test: qHTS assay for small molecule antagonists of the retinoid-related orphan receptor gamma (ROR-gamma) signaling pathway (AID 651802); note: nearly all actives have a fitted effect of over 60% in size; note: potency is the fitted concentration of half-maximal effect; for activity change, negative = inhibition: % is set by controls: 0 for no effect and ±100 for the full control effect
# Nuclear receptor ROR-gamma (Homo sapiens), sequence (P51449 whole entry, looked up): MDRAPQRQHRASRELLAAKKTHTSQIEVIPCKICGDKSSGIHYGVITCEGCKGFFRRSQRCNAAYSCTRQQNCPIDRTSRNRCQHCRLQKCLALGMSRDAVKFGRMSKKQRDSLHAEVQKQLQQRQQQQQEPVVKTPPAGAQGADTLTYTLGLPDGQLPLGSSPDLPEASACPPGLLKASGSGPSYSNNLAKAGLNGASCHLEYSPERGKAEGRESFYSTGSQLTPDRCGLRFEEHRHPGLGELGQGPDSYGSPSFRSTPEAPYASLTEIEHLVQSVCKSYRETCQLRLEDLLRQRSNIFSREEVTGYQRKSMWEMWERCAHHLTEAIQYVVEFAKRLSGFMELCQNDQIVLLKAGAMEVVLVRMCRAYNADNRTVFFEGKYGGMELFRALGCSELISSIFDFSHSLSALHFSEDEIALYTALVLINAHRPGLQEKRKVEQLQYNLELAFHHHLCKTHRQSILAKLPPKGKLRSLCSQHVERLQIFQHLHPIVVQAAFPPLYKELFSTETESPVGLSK
# Outline: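 CHO cells carrying TET-inducible ROR-gamma and an ROR response element–luciferase reporter were exposed to compound, then induced with doxycycline. After 16hr at 37C, luminescence was read; lower signal indicates antagonism.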
# [6] = target: Cytochrome P450 2C9 (Homo sapiens) (UniProt P11712); test: qHTS Assay for Inhibitors and Substrates of Cytochrome P450 2C9 (AID 883); note: nearly all actives have a fitted effect of over 60% in size; note: potency is the fitted concentration of half-maximal effect; for activity change, negative = inhibition: % is set by controls: 0 for no effect and ±100 for the full control effect
# Cytochrome P450 2C9 (Homo sapiens), sequence (P11712 whole entry, looked up): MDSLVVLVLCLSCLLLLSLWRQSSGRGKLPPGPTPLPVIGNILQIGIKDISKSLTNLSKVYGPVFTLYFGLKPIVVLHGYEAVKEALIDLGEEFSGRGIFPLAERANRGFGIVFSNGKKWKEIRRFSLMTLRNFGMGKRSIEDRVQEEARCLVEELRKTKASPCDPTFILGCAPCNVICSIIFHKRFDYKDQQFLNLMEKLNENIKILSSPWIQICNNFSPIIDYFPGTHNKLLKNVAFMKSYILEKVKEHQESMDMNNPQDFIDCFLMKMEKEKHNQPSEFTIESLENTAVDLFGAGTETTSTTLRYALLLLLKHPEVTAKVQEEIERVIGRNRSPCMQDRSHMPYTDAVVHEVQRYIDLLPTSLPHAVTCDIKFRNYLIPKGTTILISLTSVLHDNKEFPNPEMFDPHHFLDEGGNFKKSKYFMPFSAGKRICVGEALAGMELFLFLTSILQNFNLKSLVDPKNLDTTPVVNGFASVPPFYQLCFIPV
# Outline: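 Human CYP2C9 (10nM) hydroxylated Luciferin-H (100uM, at its KM) to luciferin in 25mM KPO4. Compound was preincubated 10 min at 37C, then NADPH regeneration started a 60 min reaction at 37C. Luminescence was read after detection reagent, normalized to 57uM sulphaphenazole.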
# [7] = qHTS assay for small molecule agonists of the antioxidant response element (ARE) signaling pathway measured by Nrf2-dependant transcriptional activity (AID 720636; active = well fitted curve in the direction sought with a large enough effect in the repeat runs; an effect the other way counts as inactive or inconclusive;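 note: HepG2 cells with an ARE-driven luciferase reporter; % of control where 0% means no effect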)
# Outline: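 Nrf2-dependent transcription is measured in ARE-luc HepG2 cells: compound is applied for 16 hr at 37 C after a 6 hr attachment period, and luciferase activity is quantified by luminescence using ONE-Glo.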
# [8] = qHTS assay for small molecule agonists of the antioxidant response element (ARE) signaling pathway measured by Nrf2-dependant transcriptional activity - cell viability counter screen (AID 720653; active = well fitted curve in the direction sought with a large enough effect in the repeat runs; an effect the other way counts as inactive or inconclusive; note: potency is the fitted concentration of half-maximal effect); conditions: ARE-bla HepG2 viability, CellTiter-Glo ATP luminescence, 16 h; max response: stronger effect = lower value
# Outline: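 ARE-bla HepG2 cells (2,000/well) rested 5 hrs at 37C/5% CO2, then exposed to compounds in DMSO for 16 hrs. Viability was read in the same wells as intracellular ATP by luminescence, 30 min at room temperature after reagent addition.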
# [9] = target: Flap endonuclease 1 (Homo sapiens) (UniProt P39748); test: qHTS Assay for the Inhibitors of FEN1: Confirmatory Assay for Cherry-picked Compounds (AID 720498); conditions: FEN1 flap cleavage, TAMRA/BHQ2 fluorogenic DNA substrate; note: potency is the fitted concentration of half-maximal effect; nearly all actives have a fitted effect of over 60% in size
# Flap endonuclease 1 (Homo sapiens), sequence (P39748 whole entry, looked up): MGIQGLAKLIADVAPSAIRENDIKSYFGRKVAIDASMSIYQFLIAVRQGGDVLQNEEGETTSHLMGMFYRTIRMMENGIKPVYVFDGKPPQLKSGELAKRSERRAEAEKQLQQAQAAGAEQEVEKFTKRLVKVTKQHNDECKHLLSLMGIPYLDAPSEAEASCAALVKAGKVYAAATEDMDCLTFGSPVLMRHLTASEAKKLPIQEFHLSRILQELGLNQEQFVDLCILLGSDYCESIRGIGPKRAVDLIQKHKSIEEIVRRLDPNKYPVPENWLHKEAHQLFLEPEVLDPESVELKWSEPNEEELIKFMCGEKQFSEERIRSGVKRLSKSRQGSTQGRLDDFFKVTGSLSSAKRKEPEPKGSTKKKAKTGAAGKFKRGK
# Outline: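 FEN1 at 10 nM was preincubated with compound for 15 min at room temperature, then 50 nM (final) double-flap DNA substrate was added. TAMRA fluorescence released from the BHQ-2-quenched flap was read at 0 and 15 min (ex 525/em 598 nm).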
# [10] = target: DNA polymerase eta (Homo sapiens) (UniProt Q9Y253); test: qHTS for Inhibitors of Polymerase Eta: Confirmatory Assay for Cherry-picked Compounds (AID 720502); conditions: Pol eta primer extension, TAMRA/BHQ fluorescence, 10 min; note: potency is the fitted concentration of half-maximal effect
# DNA polymerase eta (Homo sapiens), sequence (Q9Y253 whole entry, looked up): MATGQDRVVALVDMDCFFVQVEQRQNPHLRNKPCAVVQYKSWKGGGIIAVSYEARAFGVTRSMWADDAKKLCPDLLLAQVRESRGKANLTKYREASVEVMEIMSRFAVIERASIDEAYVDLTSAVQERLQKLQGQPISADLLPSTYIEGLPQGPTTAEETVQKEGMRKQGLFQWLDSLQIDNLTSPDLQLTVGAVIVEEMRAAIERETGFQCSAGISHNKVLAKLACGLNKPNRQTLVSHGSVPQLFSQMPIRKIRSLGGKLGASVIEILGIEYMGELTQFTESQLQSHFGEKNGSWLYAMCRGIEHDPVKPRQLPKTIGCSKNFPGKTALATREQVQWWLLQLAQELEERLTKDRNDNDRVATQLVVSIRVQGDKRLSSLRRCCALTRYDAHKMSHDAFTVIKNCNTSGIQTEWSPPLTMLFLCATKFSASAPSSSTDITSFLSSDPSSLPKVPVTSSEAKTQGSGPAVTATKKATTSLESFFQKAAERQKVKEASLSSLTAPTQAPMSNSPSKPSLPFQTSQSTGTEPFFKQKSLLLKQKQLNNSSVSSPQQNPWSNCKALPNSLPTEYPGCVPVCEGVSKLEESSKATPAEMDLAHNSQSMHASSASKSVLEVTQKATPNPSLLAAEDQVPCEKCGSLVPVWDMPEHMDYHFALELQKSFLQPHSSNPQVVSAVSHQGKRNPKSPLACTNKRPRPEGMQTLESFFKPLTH
# Outline: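 Pol eta 10 nM; substrate 50 nM final (unlabeled primer, TAMRA reporter, BHQ-2 template); preincub. 15 min RT; reads t=0 and t=10 min at ex525/em598.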
# [11] = qHTS assay for small molecule agonists of the antioxidant response element (ARE) signaling pathway (AID 651741; active = well fitted activation curve with a large enough effect in the signal ratio; the % refers to the signal ratio; note: potency is the fitted concentration of half-maximal effect)
# Outline: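 ARE-bla HepG2 cells (beta-lactamase reporter under ARE control) were plated at 2,000 cells/well, preincubated 5 h at 37 C/5% CO2, then treated with DMSO-dissolved compounds for 16 h at 37 C; LiveBLAzer B/G FRET substrate added, fluorescence read after 2 h at room temperature.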
# [12] = qHTS assay for small molecule disruptors of the mitochondrial membrane potential - 5 hr assay (AID 651755; calls by dose curve; note: potency is the fitted concentration of half-maximal effect; nearly all actives have a fitted effect of over 40% in size)
# Outline: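 HepG2 cells, attached overnight at 37C, were exposed to compound or DMSO for 5 hr at 37C, 5% CO2. Mito-MPS dye was then added for 30 min, and fluorescence read at 490/535 nm (monomers) and 540/590 nm (aggregates).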
# [13] = qHTS profiling of the MIPE4 collection as inhibitors of Plasmodium falciparum (3D7) proliferation (AID 743344; call rule not given here;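 note: scaled between DMSO vehicle wells and 0.29 µM artemisinin as full inhibition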); conditions: P. falciparum 3D7 in erythrocytes, SYBR Green DNA fluorescence, 72 h; at 5.51 µM (top of the series) unless noted
# Outline: as §1
# [14] = qHTS profiling of the MIPE4 collection as inhibitors of Plasmodium falciparum (DD2) proliferation (AID 743345; call rule not given here); conditions: P. falciparum Dd2 in erythrocytes, SYBR Green DNA, 72 h; at 5.51 µM (top of the series) unless noted
# Outline: as §1
# [15] = qHTS profiling of the MIPE4 collection as inhibitors of Plasmodium falciparum (DD2) proliferation (Rep 2) (AID 743346; call rule not given here); conditions: P. falciparum Dd2 in erythrocytes, SYBR Green DNA, 72 h; at 5.51 µM (top of the series) unless noted
# Outline: as §1
# [16] = qHTS profiling of the MIPE4 collection as inhibitors of Plasmodium falciparum (HB3) proliferation (AID 743347; call rule not given here;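 note: plate controls were DMSO vehicle wells for no effect and artemisinin wells for full effect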); conditions: P. falciparum HB3 in erythrocytes, SYBR Green DNA, 72 h; at 5.51 µM (top of the series) unless noted
# Outline: as §1
# [17] = target: Cytochrome P450 3A4 (Homo sapiens) (UniProt P08684); test: qHTS Assay for Inhibitors and Substrates of Cytochrome P450 3A4 (AID 884); note: % is set by controls: 0 for no effect and ±100 for the full control effect; nearly all actives have a fitted effect of over 50% in size
# Cytochrome P450 3A4 (Homo sapiens), sequence (P08684 whole entry, looked up): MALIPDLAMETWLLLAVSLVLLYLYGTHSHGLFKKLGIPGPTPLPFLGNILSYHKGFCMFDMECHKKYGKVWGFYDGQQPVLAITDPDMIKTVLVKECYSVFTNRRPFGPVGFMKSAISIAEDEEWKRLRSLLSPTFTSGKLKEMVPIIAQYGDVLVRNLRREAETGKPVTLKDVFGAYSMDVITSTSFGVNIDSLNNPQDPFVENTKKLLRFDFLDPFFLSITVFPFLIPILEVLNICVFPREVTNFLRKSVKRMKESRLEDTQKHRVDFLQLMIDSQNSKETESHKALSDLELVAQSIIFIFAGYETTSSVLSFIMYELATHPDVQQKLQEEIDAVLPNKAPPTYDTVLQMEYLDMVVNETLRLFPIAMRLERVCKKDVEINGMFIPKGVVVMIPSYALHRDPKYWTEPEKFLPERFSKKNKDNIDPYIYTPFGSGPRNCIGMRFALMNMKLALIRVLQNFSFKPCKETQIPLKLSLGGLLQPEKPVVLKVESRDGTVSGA
# Outline: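 20 nM human CYP3A4 with 25 uM Luciferin-PPXE (at KM) in 200 mM KPO4, preincubated 10 min with compound; NADPH regeneration started a 60 min RT reaction. Luciferin detected by luminescence, normalized to 57 uM ketoconazole as full inhibition.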
# [18] = target: Cytochrome P450 2D6 (Homo sapiens) (UniProt P10635); test: qHTS Assay for Inhibitors and Substrates of Cytochrome P450 2D6 (AID 891);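 note: luciferin methyl ether substrate demethylated by CYP2D6 with NADPH regeneration; % is set by controls: 0 for no effect and ±100 for the full control effect; nearly all actives have a fitted effect of over 60% in size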
# Cytochrome P450 2D6 (Homo sapiens), sequence (P10635 whole entry, looked up): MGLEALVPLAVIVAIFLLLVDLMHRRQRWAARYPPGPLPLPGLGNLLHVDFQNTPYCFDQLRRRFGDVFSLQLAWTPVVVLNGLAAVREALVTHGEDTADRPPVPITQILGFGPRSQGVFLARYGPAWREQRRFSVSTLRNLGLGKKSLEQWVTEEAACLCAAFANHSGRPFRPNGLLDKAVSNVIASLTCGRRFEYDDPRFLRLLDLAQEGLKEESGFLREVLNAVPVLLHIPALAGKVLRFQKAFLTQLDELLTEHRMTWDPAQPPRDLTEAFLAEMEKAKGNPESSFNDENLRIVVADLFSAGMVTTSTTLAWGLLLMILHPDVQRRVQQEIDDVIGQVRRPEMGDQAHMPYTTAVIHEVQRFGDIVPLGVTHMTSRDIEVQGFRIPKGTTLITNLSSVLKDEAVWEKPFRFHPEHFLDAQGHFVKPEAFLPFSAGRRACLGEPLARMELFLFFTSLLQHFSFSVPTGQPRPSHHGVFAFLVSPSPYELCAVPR
# Outline: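 Human CYP2D6 (5 nM) with 30 uM Luciferin-ME EGE (at Km) in 100 mM KPO4, compound preincubated 10 min, then NADPH regeneration system for 60 min at room temperature. Luciferin read by luminescence; normalized to 1.43 uM quinidine.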
# [19] = target: Cytochrome P450 2C19 (Homo sapiens) (UniProt P33261); test: qHTS Assay for Inhibitors and Substrates of Cytochrome P450 2C19 (AID 899)
# Cytochrome P450 2C19 (Homo sapiens), sequence (P33261 whole entry, looked up): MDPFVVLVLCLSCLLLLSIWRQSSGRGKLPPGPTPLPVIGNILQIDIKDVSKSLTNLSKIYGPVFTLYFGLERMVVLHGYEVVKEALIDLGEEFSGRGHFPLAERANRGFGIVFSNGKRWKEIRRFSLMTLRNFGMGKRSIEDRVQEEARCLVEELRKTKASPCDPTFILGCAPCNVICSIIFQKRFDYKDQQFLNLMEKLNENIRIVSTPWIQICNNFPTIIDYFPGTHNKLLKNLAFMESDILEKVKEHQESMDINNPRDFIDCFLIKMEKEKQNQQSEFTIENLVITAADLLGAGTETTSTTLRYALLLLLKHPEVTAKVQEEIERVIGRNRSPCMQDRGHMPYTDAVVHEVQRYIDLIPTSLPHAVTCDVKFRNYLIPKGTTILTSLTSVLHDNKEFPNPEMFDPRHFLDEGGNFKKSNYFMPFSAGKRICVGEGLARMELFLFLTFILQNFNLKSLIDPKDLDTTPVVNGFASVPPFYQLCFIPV
# Outline: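 Human CYP2C19 (5nM) with Luciferin-H EGE at 10uM (its KM) in 50mM KPO4 was preincubated with compound for 10 min at 37C. NADPH regeneration started a 60 min 37C reaction. Luciferin was read by luminescence, normalized to 57uM ketoconazole.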
compound,measurement,setting,value
C[C@H]1[C@@H](OC(=O)CCC(=O)O)O[C@@H]2OC3(C)CC[C@H]4[C@H](C)CC[C@@H]1[C@@]24OO3,Potency,[1],0.0662 µM (active)
O=C1C(=O)c2ccccc2C(O)=C1C1CCC2(CC1)OOC1(O2)C2CC3CC(C2)CC1C3 (stereo not drawn),remaining parasite growth % (stronger effect = lower value),[2],0.339%
same,"activity, percent of control",[3],-0.0523%
same,"remaining proliferation (% of control), lower = more inhibition",[4],0.423%
O=NO,Potency,[5],inactive
CN(C)CCC(=O)[C@@]1(O)CC[C@H]2[C@H]3CC=C4C[C@@H](O)CC[C@]4(C)[C@H]3CC[C@]21C,Potency,[6],2.51 µM (active)
COC(C(=O)C(O)C(C)O)C1Cc2cc3cc(OC4CC(OC5CC(O)C(O)C(C)O5)C(O)C(C)O4)c(C)c(O)c3c(O)c2C(=O)C1OC1CC(OC2CC(OC3CC(C)(O)C(O)C(C)O3)C(O)C(C)O2)C(O)C(C)O1 (stereo not drawn),Potency,[1],1.12 µM (active)
COC(=O)C[C@](O)(CCCC(C)(C)O)C(=O)O[C@@H]1C(OC)=CC23CCCN2CCc2cc4c(cc2[C@H]13)OCO4 (stereo partly drawn),Potency,[1],0.0833 µM (active)
CC/C(=C(\c1ccc(O)cc1)c1ccc(OCCN(C)C)cc1)c1ccccc1,Potency,[7],inactive
same,Potency,[8],25.1 µM (active)
C[C@@H]1[C@H](O)[C@@H](C)/C=C/C=C/CC/C=C/C=C/C=C/C=C/[C@H](O[C@H]2O[C@@H](C)[C@H](O)[C@@H](N)[C@H]2O)CC2O[C@](O)(C[C@@H](O)[C@H](O)CC[C@@H](O)C[C@@H](O)C[C@@H](O)CC(=O)O[C@H]1C)C[C@H](O)[C@H]2C(=O)O,max response,[1],-9.77% (inactive)
COc1cccc(N2C(=O)NC(=O)/C(=C\c3ccc([N+](=O)[O-])s3)C2=O)c1,Potency,[9],8.49 µM (active)
same,Potency,[10],37.9 µM (active)
Oc1cc(Cl)cc(Cl)c1Cl,Potency,[11],66.8 µM (active)
same,Potency,[12],42.2 µM (active)
same,Potency,[5],18.8 µM (active)
COC12CC[C@@]3(C[C@@H]1C(C)(O)C(C)(C)C)[C@H]1Cc4ccc(O)c5c4[C@@]3(CCN1CC1CC1)[C@H]2O5 (stereo partly drawn),Potency,[1],31.6 µM (active)
CC(C)(N)CNC(=O)CC1CCC2(CC1)OOC1(O2)C2CC3CC(C2)CC1C3 (stereo not drawn),"parasite growth, % of DMSO control",[13],4.69% [at 28.5 µM]
same,"parasite growth remaining, % of DMSO control (lower = more inhibition)",[14],6.94% [at 28.5 µM]
same,"parasite growth, % of control (lower = inhibition)",[15],27.3% [at 28.5 µM]
same,"growth, % of control",[16],5.72% [at 28.5 µM]
CSc1cccc(NC(=O)CC[C@H]2O[C@@H]3O[C@]4(C)CC[C@H]5[C@H](C)CC[C@@H]([C@@H]2C)[C@@]35OO4)c1,remaining parasite growth % (stronger effect = lower value),[2],-0.517%
same,"activity, percent of control",[3],0.0476%
same,"remaining proliferation (% of control), lower = more inhibition",[4],0.997%
CCC1CN2CCC1CC2C(Oc1cc2ccccc2c2ccccc12)c1ccnc2ccc(O)cc12 (stereo not drawn),"activity change, negative = inhibition",[6],22% [at 11.4 µM] (inactive)
same,"activity change, negative = inhibition",[17],-10.8% [at 11.4 µM] (inactive)
same,"activity change, negative = inhibition",[18],-1.58% [at 11.4 µM] (inactive)
same,"activity, negative = inhibition",[19],16.1% [at 11.4 µM] (inactive)
